High-throughput results from PubChem BioAssay.
TRHR ag: agonists of human TRH receptor. 360,000 compounds, 0.18% hits. TRHR cells, calcium flux fluo-8, FDSS agonist mode. activation, % at 2 µM. AID 493084. P34981; note: 0% is about no effect
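Agonist-mode FDSS calcium read (Ex 480/Em 530, 1 s cycles) in 1536-well TRHR cells with fluo-8 dye, after 10-cycle baseline and 23 nL compound addition; TRH at EC20 (10 nM final) added afterwards for the enhancer phase.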
D1 ag: agonists of human D1 dopamine receptor | P21728 | HEK293 T-REx D1 cells, calcium flux, agonist mode | activation, % at 2 µM | 360,000 compounds, 1% hits; note: 0% is about no effect
Target sequence (P21728 whole entry, looked up): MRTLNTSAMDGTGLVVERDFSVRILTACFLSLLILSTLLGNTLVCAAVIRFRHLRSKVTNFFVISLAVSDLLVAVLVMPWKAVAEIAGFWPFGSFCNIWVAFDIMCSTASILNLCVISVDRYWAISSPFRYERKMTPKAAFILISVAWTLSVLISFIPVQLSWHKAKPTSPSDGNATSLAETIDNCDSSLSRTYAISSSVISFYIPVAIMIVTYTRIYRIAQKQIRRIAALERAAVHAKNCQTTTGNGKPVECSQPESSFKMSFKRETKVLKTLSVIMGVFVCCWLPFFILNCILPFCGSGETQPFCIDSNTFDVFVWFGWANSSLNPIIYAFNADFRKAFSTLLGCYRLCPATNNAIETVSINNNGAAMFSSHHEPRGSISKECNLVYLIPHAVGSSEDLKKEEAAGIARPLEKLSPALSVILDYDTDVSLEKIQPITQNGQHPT
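Inducible HEK293 T-REx D1 cells, force-coupled to calcium signalling, were plated at 4000 cells/well with tetracycline and held overnight at 30 C. After no-wash calcium dye loading, compound-evoked calcium rise over 180 s flagged agonists.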
D1 antag: antagonists of human D1 dopamine receptor. P21728. HEK293 TREx D1 cells, calcium flux, dopamine EC80; hits give low values. activity change, negative = inhibition, % at 10 µM. 360,000 compounds, 3.2% hits; in the data active = activity change below about -30%; note: % is set by controls: 0 for no effect and ±100 for the full control effect
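Allosteric or orthosteric antagonism assessed as attenuation of the calcium response to EC80 dopamine, added 180 s after compound, in induced HEK293 Trex D1 cells loaded with no-wash calcium dye.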
TRHR PAM: allosteric enhancers of human TRH receptor; P34981; TRHR cells, fluo-8 calcium fluorescence, EC20 TRH enhancement; enhancement, % at 2 µM; 360,000 compounds, 0.66% hits; AID 493056; in the data active = enhancement above about 30%; note: 0% is about no effect
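Enhancer read-out: after compound pinning and an initial kinetic agonist-mode read, an EC20 of TRH (10 nM final) was injected and fluo-8 calcium signal (Ex 480/Em 530) followed at 1 s/cycle for 100 cycles in TRHR-expressing cells.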
D1 PAM: potentiators of human D1 dopamine receptor; P21728; HEK293 TREx D1 cells, calcium flux, dopamine EC20 potentiation; potentiation, % at 10 µM; 360,000 compounds, 0.036% hits; in the data active = potentiation above about 30%; note: 0% is about no effect
An asterisk follows results filed as active; . = no result shown. In the library only some 4.6% were active in any assay of this set; here they are far more common. Cut-off read from the data, not from the text of the source, unless noted: active = activation above about 30%; inactive = the rest.

SMILES	TRHR ag	D1 ag	D1 antag	TRHR PAM	D1 PAM
O=C(Nc1ccc(Br)cc1)c1cc(S(=O)(=O)N2CCc3ccccc32)ccc1F	1	7	-50*	1	-3
O=C(/C=C/c1ccc2c(c1)OCO2)N1CCN(c2ccc(Cl)cc2)CC1	0	3	0	-7	7
CC(C)CCNC(=O)c1ccccc1SCC(=O)NC1CCCCCCC1	-2	0	-22	-10	-4
CC12CCC(C(=O)Nc3nccs3)(OC1=O)C2(C)C (centres undefined)	0	0	-31*	3	-2
O=C1CC(c2ccc(S(=O)(=O)NCc3ccncc3)cc2)CN1 (centres undefined)	1	2	-34*	9	-3
O=C1NC(=S)S/C1=C/c1ccc(N2CCOCC2)o1	-1	7	-3	6	2
Cc1cccc(N2CCN(C(=O)CN3CCSc4ccccc43)CC2C)c1 (centres undefined)	0	5	-17	-11	-2
O=C1c2ccccc2C(=O)N1Cc1ccccn1	1	2	-37*	2	-6
COc1cc(-c2n[nH]c(=S)n2/N=C/c2cccn2C)cc(OC)c1OC	19	78*	-59*	2	-2
O=C(O)c1ccc2c(c1)C(=O)N(N1C(=O)c3ccccc3C1=O)C2=O	2	8	4	31*	-1
CC(C)(C)c1ccc(C(=O)Nc2cccc([N+](=O)[O-])c2)cc1	1	10	-16	3	-4
COc1ccc(C(=O)NC(=S)Nc2ccc(CN3CCCCC3)cc2)cc1Cl	1	9	8	2	-5
CCN(C(=O)CSc1nc2ccccc2[nH]1)c1ccccc1	0	6	-3	-3	-6
CCc1cccc(CC)c1NC(=O)C(CC)n1nc(C)n2c(cc3cc(C)ccc32)c1=O (centres undefined)	-1	5	-21	-2	4
Cc1ccccc1NC(=O)c1ccc(CN2CC(=O)N3CCCCC3C2=O)cc1 (centres undefined)	0	2	-37*	2	-2
O=C(Nc1nnc(-c2cccs2)o1)c1cccc(C(F)(F)F)c1	-1	26	-50*	7	.
COc1ccccc1C(=O)OCc1cc(=O)n2c(C)csc2n1	0	1	1	3	-6
O=c1c(N2CCCCC2)csc2ccc(F)cc12	0	4	-75*	1	5
COc1cccc(CNC(=O)c2ccc(Cl)c(S(=O)(=O)N3CCOCC3)c2)c1	-1	2	-34*	-7	-11
Cc1cc(C)c(C(=O)N(C)CC2CCCN(CCc3ccccc3F)C2)o1 (centres undefined)	0	1	-67*	-2	-2
CCOc1ccc(Nc2sc(C(=O)c3ccc4c(c3)OCO4)c(N)c2S(=O)(=O)c2ccc(C)cc2)cc1	2	37*	-17	3	-1
COc1cccc(C(=O)NC(C)CCc2ccccc2)c1 (centres undefined)	-1	0	-1	33*	-2
CCc1ccc(C(=O)CN2C(=O)NC(C)(c3ccc(C)cc3)C2=O)cc1 (centres undefined)	1	9	15	10	-1
C=CCc1ccccc1OCc1nc2ccccc2n1CC	0	15	-1	-7	-1
O=C(CSc1ccccc1F)OCC(=O)N1CCN(C(=O)c2ccco2)CC1	0	0	-5	4	3
SMILES	TRHR ag	D1 ag	D1 antag	TRHR PAM	D1 PAM
CCOC(=O)N/N=C\c1sccc1C	0	2	-42*	-4	-3
Cc1ccc(-c2noc(-c3ccoc3C)n2)cc1	-1	104*	-8	0	7
FC(F)(F)c1cnc(NNC(=S)Nc2ccccc2Cl)c(Cl)c1	6	26	-33*	2	-5
N#Cc1cc2ccccc2nc1SCC(=O)Nc1ccc(S(=O)(=O)N2CCCC2)cc1	9	41*	-5	-2	5
CC(=O)Nc1ccc(S(=O)(=O)Nc2ccc(C(=O)NCC(=O)O)cc2)cc1	1	2	-66*	7	-3
COc1ccc(OC)c(NC(=O)c2[nH]c(C)c(C(C)=O)c2C)c1	0	-1	10	-1	-6
O=C(c1ccco1)N1CCN(CC(O)COc2ccc3oc4ccccc4c3c2)CC1 (centres undefined)	1	23	-35*	-5	-9
Cc1cc2oc(C(=O)Nc3sc4c(c3C(=O)NCC3CCCO3)CCC4)cc(=O)c2cc1C (centres undefined)	0	0	3	6	1
Cc1cc2n(n1)C(c1sccc1C)Nc1c(C)cccc1-2 (centres undefined)	-2	2	1	18	0
CCOc1cc(CNC(=O)C(NS(=O)(=O)c2cccs2)C(C)C)cc(OCC)c1OCC (centres undefined)	0	-1	1	1	1
CCC(C(=O)Nc1ccccc1)n1nc(-c2cc(C)ccc2C)ccc1=O (centres undefined)	-1	-1	17	14	2
CN(CC(=O)Nc1ccc(F)cc1)C(=O)CSc1nc2ncc(Cl)cc2[nH]1	0	-2	3	-1	10
O=c1oc2c(CN3CCN(CCO)CC3)c(O)ccc2cc1-c1ccccc1	2	-1	-4	-2	-1
O=C(c1ccc(Br)cc1)N1CCC(c2nc3ccccc3s2)CC1	-1	22	-10	7	-1
Cc1cccc(NC(=O)CSc2nncn2C)c1	0	0	-24	15	0
CCN1CCN(c2ncc3c(n2)CCN(Cc2ccccc2C)C3)CC1	1	3	10	6	0
COc1cccc(C(=O)Nc2ccc(C(=O)OCc3cc(=O)n4nc(C5CC5)sc4n3)cc2)c1	0	1	4	-2	-1
CCOC(=O)c1c(NC(=O)/C=C/c2ccc(C)cc2)sc2c1CCCC2	1	39*	-17	1	-1
CC(=O)Nc1cc[n+](C(C)C(=O)c2ccc(Cl)cc2)cc1 (centres undefined)	0	4	-3	-1	-9
Cc1[nH]c(=S)c(C#N)c(C)c1Cc1ccc(Cl)cc1Cl	0	0	-51*	-1	-5
C=CCn1c(SCC(=O)NC2CC2)nnc1-c1ccccn1	0	4	8	-3	-4
COc1ccccc1CNC(=O)c1cn(C)c2ccc(S(=O)(=O)N(C)C3CCCCC3)cc2c1=O	0	4	-37*	3	15
